Bm FixLJ act: B. multivorans fixK reporter activation; B. multivorans fixK-promoter GFP reporter, 18 h; active compounds read high; 29,000 tested, 0.3% active; z-score (test concentration not listed);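 active = replicate mean overnight rise in green fluorescent reporter signal, 3 or more SD over negative controls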
An asterisk follows results filed as active. This excerpt belongs to a sample that is enriched for hits.

SMILES | Bm FixLJ act
Cc1ccc(C)c(NC2=C(c3ccc(C(F)(F)F)cc3)C(=O)c3ccccc32)c1 | 0.58
CCC(C)n1c(=N)c(S(=O)(=O)c2ccccc2)cc2c(=O)n3ccccc3nc21 (centres undefined) | -2.77
CCOC(=O)C1CCN(C(=O)Cn2ncc3c4ccccc4n(Cc4ccccc4)c3c2=O)CC1 | -2.37
CCn1nccc1C(=O)N1CCC2(CC1)CN(CCC(C)C)C(=O)O2 | 0.25
O=C(CC1C(=O)N(c2ccccc2)C(=O)N1CCC1=CCCCC1)Nc1ccc(F)cc1 (centres undefined) | 1.08
O=C(NC1CCN(Cc2cccs2)CC1)c1ccc(SCCO)cc1 | -1.98
COc1ccc(C2=C(Nc3ccc(C)c(C)c3)c3ccccc3C2=O)cc1 | -1.95
CNC(=O)CCc1ccccc1NC(=O)C1CCCCC1C(=O)N1CCCC1 (centres undefined) | -0.61
Cc1nc(CCC(=O)N2CCC3(CCCN(CCC4CCCCC4)C3=O)C2)n[nH]1 (centres undefined) | 0.09
Cc1ccc2nc(-c3ccc(NC(=O)C(F)(F)F)cc3)sc2c1 | -2.52
COc1ccc(CC(=O)NC2COCC2Cc2ccncc2)cc1 (centres undefined) | 0.32
O=C1CN(C(=O)c2ccn[nH]2)CCN1Cc1ccccc1F | -0.4
CCC(=O)NCc1cccc(-c2ccc(C(=O)N3CCN(C)CC3)cc2)c1 | 0.3
COc1ccc(OC)c(Nc2nc3ccccc3nc2-n2nc(C)cc2C)c1 | -0.33
Cc1cc(C)nc(NCC2CN(Cc3ccccc3)CCCO2)n1 (centres undefined) | -4.44
O=C(Cn1ncc2c3ccccc3n(Cc3cccc(Cl)c3)c2c1=O)N1CCCCC1 | 1.99
COc1ccc(C(=O)Nc2cc(-c3nc4ccccc4s3)ccc2OC)cc1 | 0.46
O=C(Cn1ncc2c3ccccc3n(Cc3ccccc3F)c2c1=O)N1CCCCC1 | -0.13
CCc1ccc(C(=O)N2CC3COC[C@]3(C(=O)NCCn3ccc(C)n3)C2)s1 (some centres undefined) | 0.29
Cc1ccc(O)c(C(=O)N2CCOc3c(O)cc(-c4cccnc4)cc3C2)c1 | -0.97
CC1CCc2noc(NC(=O)c3ccccc3[N+](=O)[O-])c2C1 (centres undefined) | 3.56*
CCCCN(CC)CCCNC(=O)Cn1ncc2c3ccccc3n(C)c2c1=O | -1.77
O=c1oc2cc(O)ccc2cc1-c1nnc(Nc2ccccc2F)s1 | 23.4*
COc1cc(OC)c(NC2=C(c3ccc(C(F)(F)F)cc3)C(=O)c3ccccc32)cc1Cl | -0.77
O=C(Cn1ncc2c3ccccc3n(Cc3ccccc3)c2c1=O)N1CCCCCC1 | -2.58
SMILES | Bm FixLJ act
O=C(Cn1ncc2c3ccccc3n(Cc3cccc(Cl)c3)c2c1=O)NC1CCCCCC1 | 22.5*
Cc1ccc(S(=O)(=O)N(CCc2ccccc2)CC(=O)Nc2ccc(Br)cc2)cc1 | 3.11*
COc1ccc(-c2nn(-c3ccccc3)cc2C(=O)Nc2ccccc2OC)cc1 | 4.62*
O=C(Cn1ncc2c3ccccc3n(Cc3ccc(F)cc3)c2c1=O)NCc1cccs1 | -0.7
C=CCC(CC=C)(CNC(=O)C(=O)Nc1cc(C)ccc1OC)c1ccc(OC)c(OC)c1 | 1.33
Cc1ccccc1C(=O)Nc1cccc(OCc2cc(=O)n3c(C)csc3n2)c1 | -0.23
CC(C)c1ccc(C2Sc3ccccc3NC3=C2C(=O)c2ccccc23)cc1 (centres undefined) | 2.65
CCc1ccc2ncc3c(-c4ccccc4)nn(-c4ccccc4)c3c2c1 | 3.31*
Cc1n[nH]c(C)c1CCCNC(=O)COCC1CCCCO1 (centres undefined) | -2.26
CN(C)CC1(O)CCCN(C(=O)c2ccccc2-n2cncn2)C1 (centres undefined) | -3.25
Cc1ccc(NC(=O)CCNC(=O)c2ccc(Cn3cnnn3)cc2)c(C)c1 | -0.42
O=C(NCCc1nc2ccccc2c(=O)[nH]1)c1ccc(-c2ccco2)cc1 | -2.44
COc1ccc(S(=O)(=O)N2CCN(c3cccc(C)c3C)CC2)c2ccccc12 | -0.15
Cc1ccc(-c2nn(-c3ccccc3)c3c2cnc2ccccc23)cc1C | -2.37
Cc1ccc(-n2cccn2)c(CN2CCC(c3cc(=O)[nH]c(C)n3)CC2)c1 | 0.56
CCOc1ccc(NC(=O)CC2C(=O)N(c3cccc(C)c3)C(=O)N2CCC2=CCCCC2)cc1 (centres undefined) | 3.05*
COc1ccccc1CNC(=O)CCc1c(C)c2ccc(OC)c(C)c2oc1=O | -1.88
CC(=O)c1ccc(NC(=O)C2CCCN(S(=O)(=O)c3ccc(Br)s3)C2)cc1 (centres undefined) | 3.21*
COc1ccc(C2=C(Nc3ccc(Br)c(C)c3)c3ccccc3C2=O)cc1 | 3.06*
Cc1ccccc1-c1nc(CN2CCN3C(=O)CNC(=O)C3C2)c(C)o1 (centres undefined) | 0.31
NC1CC(c2cc(N3CCC(C(=O)N4CCCC4)CC3)ncn2)C1 (centres undefined) | 1.04
COc1ccc2nc(NS(=O)(=O)c3ccc(C)cc3)c(Nc3cc(Cl)ccc3OC)nc2c1 | -4.1
Cc1ccc(NC(=O)Cc2coc3ccc(C(C)C)cc23)cc1Cl | -1.65
Cc1oc(-c2cc(C(F)(F)F)on2)cc1S(=O)(=O)NC(C)Cc1cccnc1 (centres undefined) | -1.3
COc1ccccc1-c1nc(S(=O)(=O)c2ccc(Cl)cc2)c(N2CCCCCC2)o1 | -0.45
SMILES | Bm FixLJ act
CS(=O)(=O)N1CCCC1C(=O)NCc1csc(N2CCCC2)n1 (centres undefined) | -0.12
O=C(Cn1ncc2c3ccccc3n(Cc3ccc(Cl)cc3)c2c1=O)N1CCCCCC1 | 6.38*
Cc1cc(C)c(Cn2c3ccccc3c3cnn(CC(=O)NC4CCCCCC4)c(=O)c32)c(C)c1 | 1.5
Cc1cc(C)c(Cn2c3ccccc3c3cnn(CC(=O)NCc4cccs4)c(=O)c32)c(C)c1 | -0.87
O=C(Cc1ccccc1)Nc1c(C(=O)c2ccccc2)oc2ccccc12 | 3.1*
CCN(CC)CCNC(=O)Cn1ncc2c3ccccc3n(Cc3ccc(Cl)cc3)c2c1=O | 3.53*
O=C(NCCCN1CCCC1=O)c1cccc(-c2nncs2)c1 | -1.88
CN(Cc1ccccc1)C(=O)CSc1c2c(nc3ccc(Cl)cc13)CCCC2 | 0.91
O=c1oc2c3c(ccc2c2ccccc12)OCN(Cc1cccc(Cl)c1)C3 | -0.72
Cc1c2cnn(CC(=O)NCc3ccccc3)c(=O)c2c(C)n1Cc1cccc(Cl)c1 | 0.25
COc1ccc(-c2cc(C(=O)Nc3ccc4c(c3)OCO4)no2)cc1 | -2.85
CN1CCN(C(=O)Cn2ncc3c4ccccc4n(Cc4ccc(Cl)cc4)c3c2=O)CC1 | 1.16
CC1(C)CC(NC(=O)c2cc3n(n2)CC(O)CNC3=O)CC(C)(C)C1 (centres undefined) | -0.43
COCCN1CC(CNC(=O)Nc2snnc2-c2ccccc2)CC1=O (centres undefined) | -1.15
CC(CO)(CO)NC(=O)c1ccc(-c2cccc(N)n2)cc1 | 0.08

High-throughput results deposited in PubChem by ICCB-Longwood Screening Facility, Harvard Medical School.
